Assay outcomes deposited in PubChem by several laboratories.
Most compounds without a hit are left out; they make up all but 4% or so of the library.
BoNT F protease: blocks Botulinum neurotoxin F light chain protease; inhibition, % at 10 µM; 0.22% of 360,000 active; Multiplex microsphere protease cleavage assay, flow cytometry; AID 588497; in the data active = inhibition above about 35%, passing the limit was not always enough; inconclusive = no clear call, values can overlap the other calls
BoNT A protease: inhibitors of Botulinum neurotoxin A light chain protease. multiplex microsphere protease substrate cleavage, flow cytometry. inhibition, % at 10 µM. 0.17% of 360,000 active. AID 588499
MazEF act: activators of E. coli MazEF toxin-antitoxin RNase | P0AE70 | FAM/BHQ RNA-DNA oligo cleavage fluorescence, 5 h | activation, % at 20 µM | 0.32% of 350,000 active | AID 504720; in the data active = activation above about 50%
Target sequence (P0AE70 whole entry, looked up): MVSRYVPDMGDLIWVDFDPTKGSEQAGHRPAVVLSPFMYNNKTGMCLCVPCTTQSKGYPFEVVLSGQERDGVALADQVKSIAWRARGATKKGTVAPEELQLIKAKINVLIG
VHR inh abs: blocks human VHR1 dual specificity phosphatase. recombinant VHR phosphatase, pNPP absorbance. inhibition, % at 13.3 µM. 0.52% of 290,000 active; in the data active = inhibition above about 50%
Target sequence (P51452 whole entry, looked up): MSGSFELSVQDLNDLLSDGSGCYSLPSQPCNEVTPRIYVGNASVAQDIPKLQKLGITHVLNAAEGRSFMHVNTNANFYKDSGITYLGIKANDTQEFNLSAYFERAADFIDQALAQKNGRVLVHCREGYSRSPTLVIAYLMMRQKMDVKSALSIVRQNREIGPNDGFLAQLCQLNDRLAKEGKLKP
Anthrax LF inh2: anthrax lethal factor protease inhibition | P15917 | multiplex microsphere protease cleavage assay, LF | inhibition, % at 10 µM | 0.12% of 360,000 active
Bead autofluor: compound fluorescence in toxin protease inhibitor counterscreen | compound autofluorescence counterscreen, microsphere flow cytometry; active compounds read high | fluorescence intensity (test concentration not listed) | 3.1% of 360,000 active; in the data active = fluorescence intensity above about 16000; inconclusive = no clear call, values can overlap the other calls
Large screens that a line does not name were inactive. Cut-off read from the data, not from the text of the source, unless noted: active = inhibition above about 30%; inconclusive = no clear call, values can overlap the other calls; inactive = below that.

O=C(Nc1ccc(Cl)c(Cl)c1)c1ccccc1	none (no result: VHR inh abs)
Cc1nnc(SCC(=O)Nc2nc(-c3ccccc3)cs2)n1N	Bead autofluor 22717
S=C(NCC(c1cccnc1)N1CCOCC1)NC1CCCCC1 (stereo not given)	none
Nc1nc(SCC(=O)NCc2ccc3c(c2)OCO3)n[nH]1	none
CCN(CC)S(=O)(=O)c1ccc(Cl)c(C(=O)Nc2nnc(C)s2)c1	BoNT A protease inconclusive, Bead autofluor 23810
Cn1c(=O)c(-c2ccccc2N)nc2ccccc21	Bead autofluor 20647
Cc1ccc(S(=O)(=O)NCCC(=O)N2CCN(S(=O)(=O)c3cccc(F)c3)CC2)cc1C	none (no result: VHR inh abs)
COc1ccccc1N1CCN(C(=O)C(Cc2ccccc2)NC(=O)C2CCCCC2)CC1 (stereo not given)	Bead autofluor 25307
CCOC(=O)N1CCC(Nc2c(-c3ccccc3)c(=O)c2=O)CC1	Bead autofluor 20189
CCCNS(=O)(=O)c1cccc(C(=O)NC2CCCc3ccccc32)c1 (stereo not given)	Bead autofluor 22288
Cc1[nH]n(-c2ccccc2)c(=O)c1N=Nc1cccc(Cl)c1	none
NC(=S)n1[nH]c(-c2ccc([N+](=O)[O-])cc2)c(N=Nc2cccc([N+](=O)[O-])c2)c1=O	VHR inh abs 81
Cc1ccc(S(=O)(=O)N(CC(=O)N2CCCCCC2)c2ccccc2)cc1	none
CCCCN1C(=O)NC(NS(=O)(=O)c2ccc(N)cc2)(C(F)(F)F)C1=O (stereo not given)	Bead autofluor 19835
CCOC(=O)c1cccc(NC(=O)/C=C/c2cccc([N+](=O)[O-])c2)c1	Bead autofluor 19203
CCOc1ccc2oc(-c3ccccc3)c(C(=O)N3CCN(C)CC3)c2c1	Bead autofluor 22066
CCOC(=O)CC(C(=O)OCC)P(=O)(c1ccccc1)c1ccccc1 (stereo not given)	none
O=C(Cc1cccs1)Nc1cccc(-c2nc3cc4ccccc4cc3[nH]2)c1	MazEF act 56
CCC(=NCCCN1CCOCC1)c1c(O)n(Cc2ccccc2)c(=O)[nH]c1=O	Bead autofluor 19516
Clc1ccccc1CSc1cc2c(nn1)-c1ccccc1CC2	none
CCN1CCN(CCC(=O)Nc2cc(OC)cc(OC)c2)CC1	VHR inh abs 51.3
NC(=O)CSc1nnc(-c2ccc(S(=O)(=O)N3CCOCC3)cc2)n1CC1CCCO1 (stereo not given)	Bead autofluor 22288
COc1ccc2nc(N3CCCC3)[nH]c2c1	BoNT A protease inconclusive, Bead autofluor 24269
C=CCN1C(=O)C2(OCCCO2)c2ccccc21	none
COc1ccccc1NC(=O)N1CCN(c2ccc(F)cc2)CC1	none
N#Cc1cccc(-n2nnnc2-c2ccccn2)c1	none
COc1cccc(-c2nc(-c3ccc4c(c3)NC(=O)CO4)cs2)c1	none
COc1cccc(C2NC(=O)NC(O)(C(F)(F)F)C2C(=O)c2cccnc2)c1OC (stereo not given)	Bead autofluor 22761
Cc1ccc(Cn2nnc3c(=O)[nH]c(C4CCCN(S(=O)(=O)c5ccccc5F)C4)nc32)cc1 (stereo not given)	none
Clc1ccc(COn2c(-c3ccccc3)nc3ccccc32)cc1	none
Cc1cc(C)cc(Nc2nc3c([nH]2)c(=O)n(C)c(=O)n3C)c1	none
Cc1ccc(O)c(C(=O)c2cnc3c(c2)CN(CCC(C)C)C(=O)N3)c1	none
CCCCC(=O)Nc1c(O)c2ccccc2[nH]c1=O	Bead autofluor 21304
CCOc1cccc2cc(C(=O)NCc3ccccc3)c(=N)oc12	none
Cn1cc(C(=O)NCc2ccc(F)cc2)c(=O)c2cc(S(=O)(=O)N3CCCCC3)ccc21	none
O=C(c1ccc2ccccc2c1)N1CCN(c2ccccc2)CC1	BoNT A protease inconclusive, Bead autofluor 19676
O=C(C1CCN(S(=O)(=O)c2cccs2)CC1)N1CCCCC1	none (no result: BoNT F protease, BoNT A protease, Anthrax LF inh2, Bead autofluor)
Cn1c(-c2ccc(Cl)cc2)cnc1N	BoNT A protease inconclusive, Anthrax LF inh2 inconclusive, Bead autofluor inconclusive
COc1ccc(C2C(C#N)=C(N)N(c3cccnc3)C3=C2C(=O)CCC3)cc1Cn1cc([N+](=O)[O-])cn1 (stereo not given)	MazEF act 63.8
O=C(NCCCn1ccnc1)c1sc2cccc(F)c2c1Cl	Bead autofluor 21856
CC1CCN(c2nc(/C=C/c3ccccc3)nc3ccccc23)CC1	none
O=C(N/N=C/c1ccc(O)cc1O)C1CC1	none (no result: VHR inh abs)
CCOC(=O)c1sc(NC(=O)c2ccc(=O)[nH]c2)nc1C	BoNT F protease 37
O=C(O)C1C2C=CC(C2)C1C(=O)Nc1cccc(C(F)(F)F)c1 (stereo not given)	BoNT F protease 50
C/C(N)=C(/C#N)C(=O)CSc1nc2ccc(C)cc2[nH]1	Bead autofluor 16421
COc1ccc(/C=C2\N=C(SC)N(c3ccccc3OC)C2=O)cc1	none
Cc1ccc(S(=O)(=O)NCC(=O)N2CCCCC2)cc1	none
CCOC(=O)C1CCCN(C2CC(=O)N(c3cccc(C(F)(F)F)c3)C2=O)C1 (stereo not given)	BoNT A protease inconclusive, Bead autofluor 23785
CC1(C)Cc2nc3sc4c(=O)n(CC(=O)NCc5ccco5)cnc4c3cc2CO1	BoNT A protease inconclusive, Bead autofluor 19965
CCCCN(CCCC)CCNC(=O)CNC(=O)c1cccs1	Bead autofluor 21124
CC1CCCCN1CCCNC(=O)c1nn(C)c2c1CS(=O)(=O)c1ccccc1-2 (stereo not given)	VHR inh abs 59.1
Nn1c(SCC(=O)Nc2cccc(F)c2)nnc1C1CCCCC1	Bead autofluor 22029
Cc1ccc(C(=O)NNC(=O)c2ccc(S(=O)(=O)N3CCCCC3)cc2)cc1	none (no result: VHR inh abs)
Nc1cc(=O)[nH]c(=O)n1-c1cccc(F)c1	none
O=c1cc(CN2CCCc3ccccc32)nc2sccn12	MazEF act 91
COc1ccccc1NC(=O)Nc1ccc(NC(=O)c2ccccc2O)cc1	none
O=C1N(CN2CCN(Cc3ccccc3)CC2)c2ccccc2C12OCCCO2	none
COc1cc(-c2cc(OC)c(O)c(OC)c2)cc(OC)c1O	none (no result: VHR inh abs)
CC(=O)c1c[nH]c(C(=O)NCc2cccc(C(F)(F)F)c2)c1	VHR inh abs 53
Cc1cccc(NC(=S)N/N=C/c2cccc([N+](=O)[O-])c2)c1	MazEF act 58.0
Cc1cc(OCC(=O)NCc2ccccn2)cc(C)c1Br	none
N#Cc1cc(Sc2ccccn2)c(Sc2ccccn2)cc1C#N	Bead autofluor 17696
CCn1cc(CN(C)C(=O)/C=C/c2ccc([N+](=O)[O-])cc2)c(C)n1	none
Cc1cc(NC(=S)NC(=O)CC(C)C)ccc1Br	Bead autofluor 25030
COc1ccc(CSc2nc3ccccc3[nH]2)cc1	none
CSc1ccc(C(=S)N2CCN(CCO)CC2)cc1	none
CC(C)COP(=O)(c1ccc(N(C)C)cc1)C(O)c1ccccc1 (stereo not given)	none
Cc1ccccc1OCCN1C(=O)NC2(CCc3ccccc32)C1=O (stereo not given)	Bead autofluor 20031
O=C(NCCc1ccc(F)cc1)c1cccc2c1C(=O)c1ccc(N3CCC(Cc4ccccc4)CC3)cc1S2(=O)=O	Anthrax LF inh2 41 (no result: VHR inh abs)
O=C(Nc1nc2c(Cl)c(Cl)ccc2s1)C1CC1	none
COc1ccc2nc(N3C(=O)C(O)=C(C(=O)c4ccco4)C3c3ccc(C)o3)sc2c1 (stereo not given)	none (no result: VHR inh abs)
